# Numbering of substitutions follows the chain as printed.
# Legend:
# Experiment in all cases: PBM; 200 nM protein, PBS
# Conditions in all cases: dsDNA, one strand shown
# [1] = molecular target: PRRX1 (Homo sapiens, UniProt P54821 80-166, F113S)
# [2] = molecular target: HOXD13 (Homo sapiens, UniProt P35453 263-343, T313R)
# [3] = molecular target: HOXD13 (Homo sapiens, UniProt P35453 263-343)
# [4] = molecular target: HOXD13 (Homo sapiens, UniProt P35453 263-343, T313A)
# [5] = molecular target: PRRX1 (Homo sapiens, UniProt P54821 80-166)
# [6] = molecular target: ALX1 (Homo sapiens, UniProt Q15699 118-204, L144V)
# [7] = molecular target: ALX3 (Homo sapiens, UniProt O95076 139-225, N203Q)
# [8] = molecular target: ALX1 (Homo sapiens, UniProt Q15699 118-204, L144R)
# [9] = molecular target: ALX3 (Homo sapiens, UniProt O95076 139-225)
# [10] = molecular target: ALX3 (Homo sapiens, UniProt O95076 139-225, L168Q)
# [11] = molecular target: ALX3 (Homo sapiens, UniProt O95076 139-225, L168V)
# [12] = molecular target: ALX1 (Homo sapiens, UniProt Q15699 118-204)
# [13] = molecular target: ALX3 (Homo sapiens, UniProt O95076 139-225, N203S)
# [14] = molecular target: PITX2 (Homo sapiens, UniProt Q99697 72-157)
# [15] = molecular target: T1, NKX2-6 (Homo sapiens, UniProt A6NCS4 118-204)
# T1 sequence: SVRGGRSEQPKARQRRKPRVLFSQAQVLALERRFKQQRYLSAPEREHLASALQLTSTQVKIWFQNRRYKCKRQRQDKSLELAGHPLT
# [16] = molecular target: T2, NKX2-6 (Homo sapiens, UniProt A6NCS4 118-204, F151L)
# T2 sequence: T1 sequence with F34L
# [17] = molecular target: PROP1 (Homo sapiens, UniProt O75360 56-141)
# [18] = molecular target: PROP1 (Homo sapiens, UniProt O75360 56-141, R99H)
# [19] = molecular target: PROP1 (Homo sapiens, UniProt O75360 56-141, F88S)
# [20] = molecular target: MSX2 (Homo sapiens, UniProt P35548 130-214, R199I)
# [21] = molecular target: MSX2 (Homo sapiens, UniProt P35548 130-214)
# [22] = molecular target: HESX1 (Homo sapiens, UniProt Q9UBX0 95-180, R109Q)
# [23] = molecular target: MSX2 (Homo sapiens, UniProt P35548 130-214, F161Y)
# [24] = molecular target: HESX1 (Homo sapiens, UniProt Q9UBX0 95-180, F115L)
# [25] = molecular target: HOXA2 (Homo sapiens, UniProt O43364 129-215, R185T)
# [26] = molecular target: HOXA2 (Homo sapiens, UniProt O43364 129-215, R185K)
# [27] = molecular target: VAX1 (Homo sapiens, UniProt Q5SQQ9 86-172)
# [28] = molecular target: VAX1 (Homo sapiens, UniProt Q5SQQ9 86-172, T142I)
# [29] = molecular target: HOXA2 (Homo sapiens, UniProt O43364 129-215, Y150S)
# [30] = molecular target: HOXA2 (Homo sapiens, UniProt O43364 129-215)
# [31] = molecular target: VAX1 (Homo sapiens, UniProt Q5SQQ9 86-172, K157R)
# VAX1 (Homo sapiens, UniProt Q5SQQ9 86-172, K157R), sequence (Q5SQQ9 86-172 K157R): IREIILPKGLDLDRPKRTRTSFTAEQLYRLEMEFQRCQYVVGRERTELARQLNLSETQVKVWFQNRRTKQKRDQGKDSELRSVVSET
# PRRX1 (Homo sapiens, UniProt P54821 80-166), sequence (P54821 80-166): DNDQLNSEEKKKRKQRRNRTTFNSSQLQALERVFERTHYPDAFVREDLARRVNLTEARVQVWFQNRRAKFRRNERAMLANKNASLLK
# ALX1 (Homo sapiens, UniProt Q15699 118-204, L144R), sequence (Q15699 118-204 L144R): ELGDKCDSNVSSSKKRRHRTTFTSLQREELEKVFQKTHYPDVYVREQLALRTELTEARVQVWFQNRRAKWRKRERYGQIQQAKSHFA
# PROP1 (Homo sapiens, UniProt O75360 56-141, F88S), sequence (O75360 56-141 F88S): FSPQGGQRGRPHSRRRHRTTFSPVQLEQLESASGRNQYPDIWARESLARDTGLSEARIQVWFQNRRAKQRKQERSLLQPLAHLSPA
# PROP1 (Homo sapiens, UniProt O75360 56-141, R99H), sequence (O75360 56-141 R99H): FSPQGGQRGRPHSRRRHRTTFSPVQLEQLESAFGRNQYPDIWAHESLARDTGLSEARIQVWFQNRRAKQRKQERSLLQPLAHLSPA
# PRRX1 (Homo sapiens, UniProt P54821 80-166, F113S), sequence (P54821 80-166 F113S): as the sequence (P54821 80-166) above, with F34S counted along it
# ALX3 (Homo sapiens, UniProt O95076 139-225, L168V), sequence (O95076 139-225 L168V): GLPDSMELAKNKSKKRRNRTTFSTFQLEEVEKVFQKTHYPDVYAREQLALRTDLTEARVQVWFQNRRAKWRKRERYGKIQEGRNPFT
# PROP1 (Homo sapiens, UniProt O75360 56-141), sequence (O75360 56-141): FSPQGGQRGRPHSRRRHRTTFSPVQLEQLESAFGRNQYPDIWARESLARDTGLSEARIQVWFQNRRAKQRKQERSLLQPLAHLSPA
# VAX1 (Homo sapiens, UniProt Q5SQQ9 86-172), sequence (Q5SQQ9 86-172): as the sequence (Q5SQQ9 86-172 K157R) above, with R72K counted along it
# ALX3 (Homo sapiens, UniProt O95076 139-225, N203S), sequence (O95076 139-225 N203S): as the sequence (O95076 139-225 L168V) above, with V30L, N65S counted along it
# HOXD13 (Homo sapiens, UniProt P35453 263-343, T313R), sequence (P35453 263-343 T313R): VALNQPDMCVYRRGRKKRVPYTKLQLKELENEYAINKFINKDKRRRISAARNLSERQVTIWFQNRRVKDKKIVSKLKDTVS
# HOXD13 (Homo sapiens, UniProt P35453 263-343, T313A), sequence (P35453 263-343 T313A): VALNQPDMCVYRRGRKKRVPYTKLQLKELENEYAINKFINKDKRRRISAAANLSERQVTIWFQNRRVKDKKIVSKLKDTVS
# ALX1 (Homo sapiens, UniProt Q15699 118-204), sequence (Q15699 118-204): as the sequence (Q15699 118-204 L144R) above, with R27L counted along it
# HOXD13 (Homo sapiens, UniProt P35453 263-343), sequence (P35453 263-343): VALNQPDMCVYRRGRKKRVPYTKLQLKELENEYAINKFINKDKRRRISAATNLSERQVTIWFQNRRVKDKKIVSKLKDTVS
# ALX1 (Homo sapiens, UniProt Q15699 118-204, L144V), sequence (Q15699 118-204 L144V): as the sequence (Q15699 118-204 L144R) above, with R27V counted along it
# ALX3 (Homo sapiens, UniProt O95076 139-225, N203Q), sequence (O95076 139-225 N203Q): as the sequence (O95076 139-225 L168V) above, with V30L, N65Q counted along it
# ALX3 (Homo sapiens, UniProt O95076 139-225, L168Q), sequence (O95076 139-225 L168Q): as the sequence (O95076 139-225 L168V) above, with V30Q counted along it
# ALX3 (Homo sapiens, UniProt O95076 139-225), sequence (O95076 139-225): as the sequence (O95076 139-225 L168V) above, with V30L counted along it
# VAX1 (Homo sapiens, UniProt Q5SQQ9 86-172, T142I), sequence (Q5SQQ9 86-172 T142I): as the sequence (Q5SQQ9 86-172 K157R) above, with T57I, R72K counted along it
# HESX1 (Homo sapiens, UniProt Q9UBX0 95-180, R109Q), sequence (Q9UBX0 95-180 R109Q): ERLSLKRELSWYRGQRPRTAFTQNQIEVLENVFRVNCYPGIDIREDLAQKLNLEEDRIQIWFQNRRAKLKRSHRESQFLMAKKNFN
# HOXA2 (Homo sapiens, UniProt O43364 129-215), sequence (O43364 129-215): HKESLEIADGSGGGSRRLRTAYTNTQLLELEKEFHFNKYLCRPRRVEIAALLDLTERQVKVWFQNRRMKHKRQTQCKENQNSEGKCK
# HOXA2 (Homo sapiens, UniProt O43364 129-215, R185K), sequence (O43364 129-215 R185K): as the sequence (O43364 129-215) above, with R57K counted along it
# HOXA2 (Homo sapiens, UniProt O43364 129-215, Y150S), sequence (O43364 129-215 Y150S): as the sequence (O43364 129-215) above, with Y22S counted along it
# MSX2 (Homo sapiens, UniProt P35548 130-214, R199I), sequence (P35548 130-214 R199I): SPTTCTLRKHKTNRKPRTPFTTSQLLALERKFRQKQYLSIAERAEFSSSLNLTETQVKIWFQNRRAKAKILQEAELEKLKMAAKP
# MSX2 (Homo sapiens, UniProt P35548 130-214, F161Y), sequence (P35548 130-214 F161Y): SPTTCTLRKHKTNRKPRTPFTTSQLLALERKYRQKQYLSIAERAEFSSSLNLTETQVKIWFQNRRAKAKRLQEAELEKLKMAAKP
# HOXA2 (Homo sapiens, UniProt O43364 129-215, R185T), sequence (O43364 129-215 R185T): as the sequence (O43364 129-215) above, with R57T counted along it
# MSX2 (Homo sapiens, UniProt P35548 130-214), sequence (P35548 130-214): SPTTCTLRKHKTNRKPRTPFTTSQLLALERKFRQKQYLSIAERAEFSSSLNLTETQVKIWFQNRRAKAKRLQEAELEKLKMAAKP
# HESX1 (Homo sapiens, UniProt Q9UBX0 95-180, F115L), sequence (Q9UBX0 95-180 F115L): as the sequence (Q9UBX0 95-180 R109Q) above, with Q15R, F21L counted along it
sequence,measurement,setting,value
GGCCTACC,binding signal,[1],"9.31 upbm affinity estimate (log intensity, higher = more binding, comparable within an allelic series)"
same,binding signal,[2],"9.55 upbm affinity estimate (log intensity, higher = more binding, comparable within an allelic series)"
same,binding signal,[3],"9.49 upbm affinity estimate (log intensity, higher = more binding, comparable within an allelic series)"
same,binding signal,[4],"9.59 upbm affinity estimate (log intensity, higher = more binding, comparable within an allelic series)"
same,binding signal,[5],"9.37 upbm affinity estimate (log intensity, higher = more binding, comparable within an allelic series)"
ACCGAGGG,binding signal,[1],"8.94 upbm affinity estimate (log intensity, higher = more binding, comparable within an allelic series)"
same,binding signal,[6],"6.46 upbm affinity estimate (log intensity, higher = more binding, comparable within an allelic series)"
same,binding signal,[7],"7.64 upbm affinity estimate (log intensity, higher = more binding, comparable within an allelic series)"
same,binding signal,[8],"6.47 upbm affinity estimate (log intensity, higher = more binding, comparable within an allelic series)"
same,binding signal,[9],"7.78 upbm affinity estimate (log intensity, higher = more binding, comparable within an allelic series)"
same,binding signal,[10],"7.65 upbm affinity estimate (log intensity, higher = more binding, comparable within an allelic series)"
same,binding signal,[11],"7.64 upbm affinity estimate (log intensity, higher = more binding, comparable within an allelic series)"
same,binding signal,[12],"6.38 upbm affinity estimate (log intensity, higher = more binding, comparable within an allelic series)"
same,binding signal,[13],"7.63 upbm affinity estimate (log intensity, higher = more binding, comparable within an allelic series)"
same,binding signal,[5],"9.32 upbm affinity estimate (log intensity, higher = more binding, comparable within an allelic series)"
CGGAACCG,binding signal,[1],"9.35 upbm affinity estimate (log intensity, higher = more binding, comparable within an allelic series)"
same,binding signal,[14],"7.68 upbm affinity estimate (log intensity, higher = more binding, comparable within an allelic series)"
same,binding signal,[5],"9.26 upbm affinity estimate (log intensity, higher = more binding, comparable within an allelic series)"
AGACGAGC,binding signal,[1],"9.44 upbm affinity estimate (log intensity, higher = more binding, comparable within an allelic series)"
same,binding signal,[15],"9.38 upbm affinity estimate (log intensity, higher = more binding, comparable within an allelic series)"
same,binding signal,[16],"9.3 upbm affinity estimate (log intensity, higher = more binding, comparable within an allelic series)"
same,binding signal,[5],"9.6 upbm affinity estimate (log intensity, higher = more binding, comparable within an allelic series)"
CTTAATCA,binding signal,[1],"10.9 upbm affinity estimate (log intensity, higher = more binding, comparable within an allelic series)"
same,binding signal,[17],"10.5 upbm affinity estimate (log intensity, higher = more binding, comparable within an allelic series)"
same,binding signal,[18],"9.83 upbm affinity estimate (log intensity, higher = more binding, comparable within an allelic series)"
same,binding signal,[19],"7.41 upbm affinity estimate (log intensity, higher = more binding, comparable within an allelic series)"
same,binding signal,[5],"13 upbm affinity estimate (log intensity, higher = more binding, comparable within an allelic series)"
AATTATTG,binding signal,[1],"11.1 upbm affinity estimate (log intensity, higher = more binding, comparable within an allelic series)"
same,binding signal,[20],"12.3 upbm affinity estimate (log intensity, higher = more binding, comparable within an allelic series)"
same,binding signal,[8],"11.1 upbm affinity estimate (log intensity, higher = more binding, comparable within an allelic series)"
same,binding signal,[21],"13.4 upbm affinity estimate (log intensity, higher = more binding, comparable within an allelic series)"
same,binding signal,[22],"8.57 upbm affinity estimate (log intensity, higher = more binding, comparable within an allelic series)"
same,binding signal,[11],"9.77 upbm affinity estimate (log intensity, higher = more binding, comparable within an allelic series)"
same,binding signal,[23],"13.1 upbm affinity estimate (log intensity, higher = more binding, comparable within an allelic series)"
same,binding signal,[24],"8.02 upbm affinity estimate (log intensity, higher = more binding, comparable within an allelic series)"
GCCCGTCC,binding signal,[1],"9.26 upbm affinity estimate (log intensity, higher = more binding, comparable within an allelic series)"
same,binding signal,[17],"6.49 upbm affinity estimate (log intensity, higher = more binding, comparable within an allelic series)"
same,binding signal,[18],"6.5 upbm affinity estimate (log intensity, higher = more binding, comparable within an allelic series)"
same,binding signal,[19],"6.38 upbm affinity estimate (log intensity, higher = more binding, comparable within an allelic series)"
same,binding signal,[5],"8.92 upbm affinity estimate (log intensity, higher = more binding, comparable within an allelic series)"
CCCAAAGG,binding signal,[1],"9.18 upbm affinity estimate (log intensity, higher = more binding, comparable within an allelic series)"
same,binding signal,[2],"9.56 upbm affinity estimate (log intensity, higher = more binding, comparable within an allelic series)"
same,binding signal,[3],"9.54 upbm affinity estimate (log intensity, higher = more binding, comparable within an allelic series)"
same,binding signal,[4],"9.58 upbm affinity estimate (log intensity, higher = more binding, comparable within an allelic series)"
same,binding signal,[5],"9.15 upbm affinity estimate (log intensity, higher = more binding, comparable within an allelic series)"
CCGGCCAG,binding signal,[1],"8.97 upbm affinity estimate (log intensity, higher = more binding, comparable within an allelic series)"
same,binding signal,[25],"7.26 upbm affinity estimate (log intensity, higher = more binding, comparable within an allelic series)"
same,binding signal,[6],"6.59 upbm affinity estimate (log intensity, higher = more binding, comparable within an allelic series)"
same,binding signal,[7],"7.68 upbm affinity estimate (log intensity, higher = more binding, comparable within an allelic series)"
same,binding signal,[14],"7.87 upbm affinity estimate (log intensity, higher = more binding, comparable within an allelic series)"
same,binding signal,[26],"9.96 upbm affinity estimate (log intensity, higher = more binding, comparable within an allelic series)"
same,binding signal,[8],"6.61 upbm affinity estimate (log intensity, higher = more binding, comparable within an allelic series)"
same,binding signal,[9],"7.75 upbm affinity estimate (log intensity, higher = more binding, comparable within an allelic series)"
same,binding signal,[27],"6.85 upbm affinity estimate (log intensity, higher = more binding, comparable within an allelic series)"
same,binding signal,[10],"7.66 upbm affinity estimate (log intensity, higher = more binding, comparable within an allelic series)"
same,binding signal,[11],"7.61 upbm affinity estimate (log intensity, higher = more binding, comparable within an allelic series)"
same,binding signal,[28],"6.97 upbm affinity estimate (log intensity, higher = more binding, comparable within an allelic series)"
same,binding signal,[29],"10.3 upbm affinity estimate (log intensity, higher = more binding, comparable within an allelic series)"
same,binding signal,[12],"6.55 upbm affinity estimate (log intensity, higher = more binding, comparable within an allelic series)"
same,binding signal,[13],"7.66 upbm affinity estimate (log intensity, higher = more binding, comparable within an allelic series)"
same,binding signal,[5],"9.42 upbm affinity estimate (log intensity, higher = more binding, comparable within an allelic series)"
same,binding signal,[30],"7.18 upbm affinity estimate (log intensity, higher = more binding, comparable within an allelic series)"
same,binding signal,[31],"6.86 upbm affinity estimate (log intensity, higher = more binding, comparable within an allelic series)"
ATCATCAC,binding signal,[1],"10.1 upbm affinity estimate (log intensity, higher = more binding, comparable within an allelic series)"
same,binding signal,[5],"11.5 upbm affinity estimate (log intensity, higher = more binding, comparable within an allelic series)"
CGTCACCC,binding signal,[1],"9.47 upbm affinity estimate (log intensity, higher = more binding, comparable within an allelic series)"
same,binding signal,[5],"9.31 upbm affinity estimate (log intensity, higher = more binding, comparable within an allelic series)"
CCGTGTCC,binding signal,[1],"9.3 upbm affinity estimate (log intensity, higher = more binding, comparable within an allelic series)"
same,binding signal,[27],"6.98 upbm affinity estimate (log intensity, higher = more binding, comparable within an allelic series)"
same,binding signal,[28],"7.18 upbm affinity estimate (log intensity, higher = more binding, comparable within an allelic series)"
same,binding signal,[5],"9.13 upbm affinity estimate (log intensity, higher = more binding, comparable within an allelic series)"
same,binding signal,[31],"6.99 upbm affinity estimate (log intensity, higher = more binding, comparable within an allelic series)"
GAGCGGCC,binding signal,[1],"9.25 upbm affinity estimate (log intensity, higher = more binding, comparable within an allelic series)"
same,binding signal,[17],"6.83 upbm affinity estimate (log intensity, higher = more binding, comparable within an allelic series)"
same,binding signal,[18],"6.8 upbm affinity estimate (log intensity, higher = more binding, comparable within an allelic series)"
same,binding signal,[19],"6.52 upbm affinity estimate (log intensity, higher = more binding, comparable within an allelic series)"
same,binding signal,[5],"9.59 upbm affinity estimate (log intensity, higher = more binding, comparable within an allelic series)"
AGGTTTAA,binding signal,[1],"10.1 upbm affinity estimate (log intensity, higher = more binding, comparable within an allelic series)"
same,binding signal,[5],"11.4 upbm affinity estimate (log intensity, higher = more binding, comparable within an allelic series)"

# Source: article PMC11006913
